# Results as given in PubChem BioAssay (EPA / NIEHS).
# Results filed as inconclusive are left out. Active and inactive are the calls of the source. Rule for the calls: active = hit-call score of the fitted dose curve at least 0.9, where 1 is the maximum; inconclusive = response in the unintended direction; inactive = score below 0.9.
# Assay: ATG_M_19_TRANS: Attagene TRANS-FACTORIAL HepG2 Assay for M19 Transcription Factor (Internal Marker) (AID 2282974)
# Conditions: HepG2 Attagene TRANS-FACTORIAL M19 internal marker reporter
# Experimental: ATG_TRANS is a cell-based, multiplexed-readout assay that uses HepG2, a human liver cell line, with measurements taken at 24 hours after chemical dosing in a 24-well plate.ATG_M_19_TRANS is one of 30 assay component(s) measured or calculated from the ATG_TRANS assay. It is designed to make measurements of mRNA induction, a form of inducible reporter, as detected with fluorescence intensity signals by Reverse transcription polymerase chain reaction (RT-PCR) and Capillary electrophoresis technology.Data from the assay component ATG_M_19_TRANS was analyzed into 1 assay endpoint. This assay endpoint, ATG_M_19_TRANS, was analyzed in the positive analysis fitting direction relative to DMSO as the negative control and baseline of activity. Using a type of inducible reporter, measures of mRNA for gain-of-signal activity can be used to understand the background control at the transcription factor-level as they relate to the gene . Furthermore, this assay endpoint can be referred to as a secondary readout, because this assay has produced multiple assay endpoints where this one serves a background control function. To generalize the intended target to other relatable targets, this assay endpoint is annotated to the background measurement intended target family, where the subfamily is internal marker.
# Human liver HepG2 cells are transiently transfected with multiple reporter transcription units (MRTUs) in 6-well plates using FuGene 6 reagent (Roche; 3 ml FuGene/1 mg DNA). The MRTU constructs are regulated by a cis-regulating element (promoter). […] A major difference between the CIS and TRANS system is that in CIS activities of endogenous TFs are measured, whereas the TRANS assay evaluates changes in activities of exogenous, chimeric NR-Gal4 proteins. […] At the end of 24 hour incubation, total RNA was isolated using TriZol reagent (Invitrogen). The isolated RNA is then reverse-transcribed using oligo(dT) primer and Mo-MLV reverse transcriptase (Invitrogen) with DNAse I (Ambion) treatment for 30 min. The one-tenth of the produced cDNA was amplified by PCR using Taq DNA polymerase (Invitrogen) and two reporter sequence-specific primers. The PCR products were fluorescently labeled by primer extension with 6-arboxyfluorescein (6-FAM) 5'-labeled reporter sequence-specific primer (2 min at 95 C, 20 s at 68 C and 10 min at 72 C) and these products were digested with 5U of HpaI (New England Biolabs) for 2h at 37 C. The fragments were purified using Qiaquick PCR columns (Qiagen), analyzed on an ABI 3130xL genetic analyzer (Applied Biosystems) with peak positions identified by using a set of X-rhodamine (ROX)-labeled MapMarker1000 molecular weight standards (BioVentures). The raw capillary electrophoresis data was processed using Attagraph software (Attagene).
SMILES,outcome,AC50
O=C(c1ccc(OCCN2CCCCC2)cc1)c1c(-c2ccc(O)cc2)sc2cc(O)ccc12,inactive,–
CCCCCCCCCCCCS,–,5.01 µM (active)
COc1ccccc1NC(=O)CC(C)=O,inactive,–
CC(CO)(CO)[N+](=O)[O-],inactive,–
O=C1OC2(c3ccc(O)cc3Oc3cc(O)ccc32)c2ccccc21,inactive,–
O=C1CCC(=O)N1,inactive,–
Cc1ccccc1S,inactive,–
C=C(C)C(=O)OCCOCCOC(=O)C(=C)C,inactive,–
CC(=O)N(C)C,inactive,–
NC(=O)c1cccnc1,inactive,–
C1=COCCC1,inactive,–
CCCCCCCCCCOC(=O)c1ccccc1C(=O)OCCCCCCCC,inactive,–
C1CCCNCC1,inactive,–
CN(C)C(=O)Nc1ccccc1,inactive,–
S=c1[nH][nH]c(=S)s1,inactive,–
NCCN1CCNCC1,inactive,–
CCCc1ccc(O)cc1,inactive,–
CC1=CC(O)CC(C)(C)C1 (stereo not given),inactive,–
O=C(OCc1ccccc1)c1ccccc1O,inactive,–
[Cu+],inactive,–

SMILES,outcome,AC50
CCOCC(C)O (stereo not given),inactive,–
CC(O)COCC(C)O (stereo not given),inactive,–
CCCCCCC(C)O (stereo not given),inactive,–
CCC(C)C1CCCCC1=O (stereo not given),inactive,–
O=S1(=O)CC(Cl)(Cl)C(Cl)(Cl)C1,inactive,–
C1COCO1,inactive,–
O=C(O)c1ccco1,inactive,–
CC1=CCC(C(C)(C)O)CC1 (stereo not given),inactive,–
CN(C)CCC=C1c2ccccc2CCc2ccccc21,inactive,–
CCCCOCCOC(=O)c1ccccc1C(=O)OCCOCCCC,inactive,–
Nc1ccc(N)c([N+](=O)[O-])c1,inactive,–
O=C1CCCCCCCCCCCC(=O)OCCO1,inactive,–
C[N+](C)(C)CCO,inactive,–
CC/C=C\CCOC(=O)C(C)C,inactive,–
CCC(=O)OC(C)(C)C1CC=C(C)CC1 (stereo not given),inactive,–
CCOC(=O)CCCCCCCCC(=O)OCC,inactive,–
COc1ccccc1O,inactive,–
CCOC(=O)C(=O)OCC,inactive,–
COC(=O)c1cccc(C(=O)OC)c1,inactive,–
c1ccc(Cc2ccccc2)cc1,inactive,–
